# Measurements as given in PubChem BioAssay (NCI).
# The panel holds about 83,000 compounds, 20% with a hit somewhere; the sample as a whole holds those more often.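 Activity criterion: percent growth below 10, measured after cells in 96-well plates were exposed to a single compound concentration for 48 hours.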 Unmarked numbers belong to inactive results. Activity calls are given as the source filed them.
# How the values were obtained:
# Assay in all cases: NCI-60 one-dose screen, 48 h (100 = growth as untreated, 0 = no growth, -100 = all killed)
# Conditions in all cases: 10 µM unless noted
# DU-145 prostate = system: DU-145 prostate
# K-562 leukemia = system: K-562 leukemia
# MALME-3M melanoma = system: MALME-3M melanoma
# MDA-MB-231 breast = system: MDA-MB-231 breast
# RXF 393 renal = system: RXF 393 renal
# SF-268 CNS = system: SF-268 CNS
# SF-295 CNS = system: SF-295 CNS
# SF-539 CNS = system: SF-539 CNS
# UACC-257 melanoma = system: UACC-257 melanoma
# M14 melanoma = system: M14 melanoma
# HCT-15 colon = system: HCT-15 colon
# HT29 colon = system: HT29 colon
# SNB-19 CNS = system: SNB-19 CNS
# PC-3 prostate = system: PC-3 prostate
# SK-MEL-5 melanoma = system: SK-MEL-5 melanoma
# UACC-62 melanoma = system: UACC-62 melanoma
# LOX IMVI melanoma = system: LOX IMVI melanoma
# SK-MEL-28 melanoma = system: SK-MEL-28 melanoma
# U251 CNS = system: U251 CNS
# SNB-75 CNS = system: SNB-75 CNS
SMILES,growth (DU-145 prostate),growth (K-562 leukemia),growth (MALME-3M melanoma),growth (MDA-MB-231 breast),growth (RXF 393 renal),growth (SF-268 CNS),growth (SF-295 CNS),growth (SF-539 CNS),growth (UACC-257 melanoma),growth (M14 melanoma),growth (HCT-15 colon),growth (HT29 colon),growth (SNB-19 CNS),growth (PC-3 prostate),growth (SK-MEL-5 melanoma),growth (UACC-62 melanoma),growth (LOX IMVI melanoma),growth (SK-MEL-28 melanoma),growth (U251 CNS),growth (SNB-75 CNS)
CCOC(=O)c1noc2c1CCc1c-2cn(Cc2ccc(OC)cc2)c1-c1cc(OC)c(OC)c(OC)c1,24.5%,7.62% (active),76.9%,-1.46% (active),11.7%,41.5%,21.2%,-10.4% (active),54.3%,3.01% (active),23.5%,4.06% (active),24.4%,25.3%,16.9%,22.4%,42.3%,58.1%,,
Cc1cn([C@]2(CF)O[C@H](CO)C2C)c(=O)[nH]c1=O (some centres not stated),124%,104%,113%,116%,101%,112%,121%,110%,103%,118%,112%,112%,118%,117%,89.4%,,97.9%,121%,103%,
COc1cc(NC(=O)C#Cc2ccccc2)c(OC)cc1Cl,83.6%,20.6%,61.4%,26.6%,83.5%,39.8%,75.1%,66.6%,89.2%,49.8%,20.6%,,40.7%,38.1%,30.1%,36.8%,17.2%,84.2%,,65.8%
O=c1c2ccccc2sc2c(NCCCNCCO)nc3ccccc3c12,16.5%,-39.5% (active),-55.3% (active),-10.6% (active),14.2%,37.5%,-3.85% (active),54.7%,64%,-61.8% (active),13.7%,,63.7%,22.1%,-64.7% (active),-17.8% (active),-87.4% (active),-18.1% (active),21.3%,
Clc1ccc2c(c1)nnn1c3ncccc3c(Br)c21,90.9%,81.8%,81.8%,63.9%,41.5%,60.9%,61.9%,61.9%,101%,97.7%,101%,,89%,78.6%,77.3%,58.3%,77.5%,109%,59.4%,-3.76% (active)
COc1ccccc1N1CCN(CC(O)COc2c(Br)c(Br)c(Br)c3c2OC(C)(C)C3)CC1 (configuration not stated),97.2%,11%,67.2%,44.9%,40.2%,131%,29.8%,94.1%,96.9%,29.9%,24.6%,,,18.9%,7.43% (active),56.6%,18.5%,90.4%,52.7%,71%
CN1C(=O)C2(NN=C(c3cccc4ccccc34)S2)c2ccccc21 (configuration not stated),50.3%,11.8%,63.5%,46%,79%,37.6%,29.7%,49.1%,50.6%,17.3%,28.3%,,33.7%,19.7%,41.8%,17.2%,31.3%,32.4%,9.26% (active),73.4%
COc1cc(/C=C/C(=O)c2c(C)n([O-])c3cc(C)c(C)cc3[n+]2=O)cc(OC)c1OC,50.5%,21.7%,86%,67.8%,54.2%,79.9%,71.7%,80.2%,100%,48.7%,51.7%,,60.5%,59.6%,59%,,51.7%,72.9%,45.8%,50.5%
C/C(=N/O)c1ccc(NC(=O)Cn2nc(-c3ccc(Cl)cc3)nc2N)cc1,104%,99.3%,102%,82.7%,100%,89.2%,107%,97.3%,73%,107%,114%,,89.1%,71.8%,98.1%,91.8%,97%,114%,90.3%,87.3%
CO[C@H]1/C=C/C=C/C=C/C[C@H](OC(=O)[C@@H](C)NC(=O)C2CCCCC2)[C@H](C)[C@@H](O)/C(C)=C\CCC2=CC(=O)C=C(NC(=O)C1)C2=O,-13.8% (active),3.3% (active),-7.99% (active),5.38% (active),-40.2% (active),-7.66% (active),-33.5% (active),-49.3% (active),-18.9% (active),-40.3% (active),6.39% (active),-28.8% (active),2.4% (active),-2.95% (active),-57% (active),2.09% (active),-38.8% (active),-3.36% (active),,
COc1ccc(-c2ccc(NC(=O)Nc3ccc(Cl)c(C(F)(F)F)c3)c(C)n2)cc1,54.5%,16.7%,82.6%,85%,81.4%,73.7%,47%,81.3%,57.1%,31.9%,37.8%,46.4%,57.3%,14.7%,55.7%,65.6%,64.5%,71.4%,33.6%,
